Shown are actives, neighbours in structure and some others; about 2.7% of the full set was active somewhere.
PP1 inh: PP1-alpha (human) inhibition in PP5 counter-screen | purified PP1alpha, OMFP fluorescence | inhibition, % at 6.7 µM | actives 0.9% (n = 320,000) | AID 2235;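 active = inhibition above the mean inhibition of all tested compounds plus 3 SD, computed separately for each screening campaign, cut at about 15% in these data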
DNA FID counter: displaces DNA intercalator in HCV helicase counter-screen | actives 0.17% (n = 290,000) | DNA fluorescent intercalator displacement, fluorescence | AID 1845 | inhibition, % at 7.9 µM; in the data active = inhibition above about 37%;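 also: 0% = vehicle and 100% = reference compound; higher means more ethidium bromide displaced from hairpin DNA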
TMEM16A act: activators or potentiators of mouse TMEM16A chloride channel; Q8BHY3; HEK293 TMEM16A/YFP-H148Q/I152L, iodide quench fluorescence; active compounds read low; B-score at 10 µM; actives 0.3% (n = 340,000);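 active = fluorescence-ratio B-score plate-corrected deviation score at least 3 library SD below zero, with starting fluorescence score within 5 deviations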;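 also: channel opened by trigger with iodide after compound preincubation; score built on the fluorescence ratio of max minus min over baseline; more negative score means more quench and so TMEM16A activation or potentiation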
PP5 primary: blocks human protein phosphatase 5 activity | actives 0.18% (n = 320,000) | inhibition, % at 6.7 µM | AID 1987 | P53041 | purified PP5c, OMFP substrate fluorescence;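 active = inhibition above the campaign's mean inhibition across all tested compounds plus 3 SD, cut at about 9.5% in these data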;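 also: 0% = DMSO only and 100% = 100 µM cantharidin control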
PREPL inhibitor: inhibits the human prolyl oligopeptidase-like enzyme; inhibition, % at 5.96 µM; actives 0.68% (n = 320,000); AID 2751; recombinant PREPL, fluorescence polarization activity-based probe; in the data active = inhibition above about 43%;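 also: 0% = enzyme with DMSO and 100% = wells lacking enzyme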
Target sequence (Q4J6C6 whole entry, looked up): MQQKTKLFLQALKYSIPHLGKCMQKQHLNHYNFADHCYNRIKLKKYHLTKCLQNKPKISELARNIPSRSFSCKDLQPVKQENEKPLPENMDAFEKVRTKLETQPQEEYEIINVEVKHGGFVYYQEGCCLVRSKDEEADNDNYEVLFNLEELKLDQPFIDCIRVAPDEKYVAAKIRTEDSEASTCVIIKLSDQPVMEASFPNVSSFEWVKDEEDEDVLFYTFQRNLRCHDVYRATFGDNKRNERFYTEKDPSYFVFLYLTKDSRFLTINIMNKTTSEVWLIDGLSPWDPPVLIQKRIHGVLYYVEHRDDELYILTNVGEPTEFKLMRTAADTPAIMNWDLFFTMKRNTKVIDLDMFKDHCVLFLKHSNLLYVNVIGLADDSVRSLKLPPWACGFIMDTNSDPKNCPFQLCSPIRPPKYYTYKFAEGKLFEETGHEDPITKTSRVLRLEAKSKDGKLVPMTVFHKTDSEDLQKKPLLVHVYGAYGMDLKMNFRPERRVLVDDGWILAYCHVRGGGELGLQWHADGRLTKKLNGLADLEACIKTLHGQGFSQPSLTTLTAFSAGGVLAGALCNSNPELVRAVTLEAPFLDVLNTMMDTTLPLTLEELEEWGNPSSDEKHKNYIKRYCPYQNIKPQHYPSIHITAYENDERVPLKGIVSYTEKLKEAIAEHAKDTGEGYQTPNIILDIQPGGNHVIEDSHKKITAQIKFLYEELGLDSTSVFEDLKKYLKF
TMEM16A inh: inhibitors of mouse TMEM16A calcium-activated chloride channel | Q8BHY3 | HEK293 TMEM16A/YFP iodide influx fluorescence, ionomycin | normalized B-score (activity score, 25-100; higher = stronger inhibition) at 10 µM | actives 1.2% (n = 310,000);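 active = ratio plate-corrected score three or more library SD toward inhibition, starting fluorescence score within five deviations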;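 also: score derived from kinetic fluorescence span divided by baseline fluorescence per well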
Starred values were filed as active, the others as inactive; i = inactive; · = no result given.

SMILES	PP1 inh	DNA FID counter	TMEM16A act	PP5 primary	PREPL inhibitor	TMEM16A inh
CCN(c1ccccc1)S(=O)(=O)c1ccc(C(=O)N(CCCN(C)C)c2nc3c(C)cccc3s2)cc1	2.0	37.3*	i	1.3	-18.9	i
COc1ccc(-c2csc(Nc3ccccn3)n2)cc1OC	-2.5	-22.2	i	0.5	5.9	25*
O=C(NCCCN1CCOCC1)c1ccc(CSc2ccc(Cl)cc2)cc1	5.1	38.0*	i	2.1	18.5	i
COC(=O)c1c(NC(=O)CCc2ccc(C)o2)sc(C)c1C	3.2	-6.2	i	3.5	-6.7	100*
CCOc1ccc(C(=O)C[n+]2ccccc2C)cc1	1.4	7.9	i	-2.3	-4.6	i
COc1ccc2c(c1)C=C(CN1CCC(CO)(CCc3ccccc3)CC1)CO2	-2.7	5.0	i	3.9	9.2	i
CCCN(C(=O)c1cc(S(=O)(=O)N(C)c2ccccc2OC)ccc1C)C1CCS(=O)(=O)C1 (stereo unspecified)	·	·	i	·	·	·
CC1CC/C(=C\c2ccc3c(c2)OCO3)C(=O)/C1=C/c1ccc2c(c1)OCO2 (stereo unspecified)	16.5*	-18.1	i	0.6	7.3	i
Cn1c(CSc2ccccc2)c(C#N)c2ccccc21	-0.7	-2.8	i	0.2	14.7	i
O/C=c1\ccc2cccc3nc(C(F)(F)F)nc1c23	8.2	4.8	i	-1.3	16.0	i
CN(Cc1cnn(C)c1)C(=O)CC1C(=O)NCCN1Cc1cccc(Oc2ccccc2)c1 (stereo unspecified)	-3.5	-35.5	i	-0.3	2.0	i
Cc1ccc(C(=O)O)cc1-n1c(=O)n(Cc2ccccc2)c(=O)c2[nH]cnc21	-6.3	-6.9	i	1.6	9.7	i
COc1ccc(Nc2nnc(SC(C(=O)Nc3cc(C)ccc3C)c3ccccc3)s2)cc1 (stereo unspecified)	-0.2	-5.6	i	1.5	-8.2	i
Cc1cc(C)n2nc(SCC(=O)N/N=C/c3ccccc3F)nc2n1	-1.4	-6.6	i	1.0	50.0*	i
COc1ccccc1CNS(=O)(=O)c1ccc2c(c1)CC(C)N2C(=O)C1CCC1 (stereo unspecified)	-1.3	-42.0	i	-1.6	-4.7	25*
N=c1n(CCN2CCCCC2)c2ccccc2n1CC(O)c1ccc(Cl)c(Cl)c1 (stereo unspecified)	3.6	33.9	i	-0.3	49.9*	i
COC(=O)c1ccc(CSc2nc3ccccc3o2)cc1	-3.7	-7.2	i	1.3	-17.3	25*
Clc1cccc(Nc2nc(-c3ccncc3)cs2)c1	16.7*	-0.7	i	3.1	-9.3	i
Cc1ccccc1-n1c(SCc2c(C)noc2C)nnc1-c1cccnc1	-1.1	-13.5	-5.22*	2.7	17.8	i
CC(=O)C(Cc1ccccc1)NC(=O)CN1c2cccc3cccc(c23)S1(=O)=O (stereo unspecified)	0.7	·	-9.82*	2.4	2.5	·
COc1ccc(CC(C)N2CCN(Cc3ccccc3)CC2)cc1OC (stereo unspecified)	9.4	38.1*	i	3.9	9.5	i
CCOc1ccc(C(=O)Nc2nnc(S(=O)(=O)N(C)Cc3ccco3)s2)cc1	17.1*	-12.5	i	-0.3	11.2	i
Cc1cc(C)c(NC(=O)C2=CCN(S(=O)(=O)c3ccc(F)cc3)CC2)c(C)c1	-3.1	-9.3	i	2.1	3.0	i
COCCOC(=O)C1=C(C)N(Cc2ccccc2)C(=O)NC1c1ccc(OC)cc1 (stereo unspecified)	8.2	-31.2	i	2.9	-13.7	100*
CC(C)(C)c1cc(-c2csc(Nc3ccccc3)[n+]2Cc2ccc(C(=O)O)cc2)cc(C(C)(C)C)c1O	1.5	-11.9	i	0.3	-3.7	100*
SMILES	PP1 inh	DNA FID counter	TMEM16A act	PP5 primary	PREPL inhibitor	TMEM16A inh
O=C(CCC1CCCCC1)Nc1cccc(C(=O)Nc2ccc(C(=O)O)cc2)c1	-1.0	-37.9	i	3.2	-4.9	i
Cc1cc(NC2CCCCC2)nc(NCc2ccccc2)n1	5.7	8.7	i	0.4	9.7	100*
CCC(C)[C@@H](N)C(=O)N/N=C/c1ccc2ncccc2c1 (stereo partly specified)	1.8	5.6	i	-0.4	9.6	i
CC(OC(=O)c1snc(C(=O)NC2CCCCC2)c1N)C(=O)NC(C)(C)C (stereo unspecified)	-1.3	-14.0	i	0.2	7.1	i
CCCn1c(CN2CCN(C(=O)OCC)CC2)nc2cc(NC(C)=O)ccc21	-0.9	-26.7	·	0.8	0.2	i
CC(C)(C)c1ccc(C(=O)NC(=S)NNC(=O)COc2ccccc2)cc1	-0.8	-23.3	-4.63*	3.4	0.7	100*
Cc1cccc(NC(=O)c2nc[nH]c2C(=O)NCCCCCNC(=O)OC(C)(C)C)c1	3.6	·	i	5.2	19.0	·
Cc1cccc(N2CCN(CC(=O)Nc3ccc(S(=O)(=O)N4CCOCC4)cc3)CC2)c1C	-9.2	-8.0	i	1.9	12.7	25*
COc1ccc(NC(=O)CC2C(=O)N(CCc3ccccc3)C(=S)N2Cc2cccnc2)cc1 (stereo unspecified)	4.0	-9.4	i	6.4	22.7	25*
Cc1ccc(NC(=O)C(C)SCc2nc3sc(C)c(C)c3c(=O)[nH]2)nc1 (stereo unspecified)	-2.2	·	i	0.3	24.3	i
C#CCOCCOCCOCCNc1nc(N2CCN(C(=O)[C@H](CCCCN)n3cc([C@@H](N)CC(C)C)nn3)CC2)nc(N2CCN(C(=O)[C@H](CCCCN)n3cc([C@@H](N)CC(C)C)nn3)CC2)n1	1.4	58.0*	i	2.0	13.8	i
COc1ccc(OC)c(NC(=O)CSc2nnc(-c3ccco3)n2-c2ccccc2)c1	-3.9	-32.6	i	2.7	-3.7	i
Cc1oc(-c2cc(F)ccc2F)nc1CN1CCC(C(=O)N2CCOCC2)CC1	0.6	-5.8	i	0.1	2.9	i
O=C1/C(=N\S(=O)(=O)c2cccs2)C([n+]2ccccc2)=C([O-])c2ccccc21	-2.0	-0.1	-10.5*	3.0	13.8	i
O=c1[nH]c(=S)[nH]c2nc(-c3ccccc3)cnc12	-0.5	·	i	0.2	20.0	i
CCCCn1c(N)c(N(CC(C)C)C(=O)c2oc3ccc(Br)cc3c2C)c(=O)[nH]c1=O	-0.7	·	i	-0.7	4.8	i
O=C(NNC1=C(C(=O)C(F)(F)F)CCC1)c1cccc(Cl)c1	0.7	-3.6	i	4.0	3.7	100*
Cc1cc(C)c(S(=O)(=O)Cc2ccccc2)c(=O)[nH]1	-0.7	-1.3	i	0.6	-4.5	i
